Measurements taken from PubChem BioAssay.
The source made the active and inactive calls.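 How the source made its calls, unless noted: active means visually confirmed hit in the image check and inhibition above 20%; inconclusive means visually confirmed hit but inhibition not above 20%; inactive means no visual hit in the image check.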

Legend:
[1] = inhibitors of TNFa-induced NFkB p65 translocation, primary screen, imaging, HUVEC, MLSMR starter and 10KST1 sets (AID 438;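 active means inhibition above 20% together with a positive visual image hit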;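 further: compound added about 3h40 before a 20 min TNFalpha stimulation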;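 on inhibition: signal is the nuclear over cytoplasmic p65 intensity ratio per well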); conditions: HUVEC TNFa-induced p65 nuclear translocation; cell count: measured here: nuclei count (cytotoxicity indicator), at 2.08 µM; inhibition: at 2 µM, stronger effect = higher value, 0% TNFa-plus-vehicle, 100% no-TNFa wells
[2] = reduction of polyQ htt aggregates in cells – imaging, exon1htt(103Q)mCFP cells, high-content imaging, primary screen (AID 483;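 active means visual image review flags a hit and inhibition of aggregation exceeds 20%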;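 further: compound exposure lasted 3 days before fixation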;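 on nuclei count: percent of the per-plate median nuclei count of sample wells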); conditions: exon1htt(103Q)mCFP cell line, aggregate imaging, at 2 µM; inhibition of aggregation: stronger effect = higher value; nuclei count: measured here: cell count, toxicity
[3] = endothelial E-selectin expression blockers – imaging, HUVEC, immunofluorescence, MLSMR starter and 10KST1 sets, primary screen (AID 487); conditions: HUVEC TNFalpha-induced E-selectin immunofluorescence imaging, at 2 µM; inhibition: stronger effect = higher value; nuclei count: measured here: cell number, toxicity;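 on inhibition: signal is fraction of cell area covered by stained E-selectin grains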;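 on nuclei count: 100% = median nuclei count of all wells on the same plate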
[4] = target: Voltage-gated potassium channel subunit beta-2 (Rattus norvegicus) (UniProt P62483); test: inhibitors of rat Kvbeta2 reductase activity – biochemical, NADPH fluorescence, primary screen (AID 622;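 active means fluorescence slope higher than the sample average by over 3 SD, cut at about -0.22 in these data, passing the limit was not always enough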;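 further: slope of raw intensity against log time taken from 70 to 1610 s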); conditions: recombinant KvBeta, 4-cyanobenzaldehyde reduction, at 10 µM, stronger effect = higher value
[5] = target: Voltage-gated potassium channel subunit beta-2 (Rattus norvegicus) (UniProt P62483); test: enhancers of rat Kvbeta2 NADPH turnover – biochemical, NADPH fluorescence, primary screen (AID 623;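 active means NADPH fluorescence slope more negative than the mean of all samples by about 3 SD, 99.7% confidence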;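 further: fluorescence intensity change per second fitted from 20 to 320 s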); conditions: Recombinant KvBeta, NADPH fluorescence decrease slope, 10 min; at 10 µM; stronger effect = lower value
[6] = target: Alpha-2C adrenergic receptor (Homo sapiens) (UniProt P18825); test: compounds altering alpha2C-coupled GIRK flux – cell-based, HEK293 alpha2C/GIRK1/2, thallium flux, primary screen (AID 624;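 active means fluorescence slope after compound addition differing from the mean of all screened samples at 99.7% confidence, in either direction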;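 further: slope of fluorescence ratio to pre-addition baseline per second over 15 to 24 s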); conditions: thallium flux BTC fluorescence, at 10 µM, actives lie on both sides
[7] = blockers of RIG-like receptor reporter activation – cell-based, Sendai virus stimulus, luciferase, 10K MLSCN set, TLR/RLR signaling modifier project, primary screen (AID 602276;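 active means inhibition at or above 50% at 10 µM; inactive means inhibition below 50%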;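 further: firefly luciferase from ISG56 promoter only with Renilla not read in this screen; 0% = Sendai virus plus DMSO and 100% = medium plus DMSO without virus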); conditions: HEK293 RL24 IRF3 luciferase reporter, at 10 µM, stronger effect = higher value
[8] = TLR3 IRF3 reporter activation blockers – cell-based, poly I:C stimulus, luciferase, 10K MLSCN set, primary screen (AID 602277;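 active means inhibition of the reporter signal at or above 50%; inactive means inhibition below 50%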); conditions: HEK293-TLR3 RL24 IRF3 luciferase reporter, at 10 µM, stronger effect = higher value

Voltage-gated potassium channel subunit beta-2 (Rattus norvegicus), sequence (P62483 whole entry, looked up): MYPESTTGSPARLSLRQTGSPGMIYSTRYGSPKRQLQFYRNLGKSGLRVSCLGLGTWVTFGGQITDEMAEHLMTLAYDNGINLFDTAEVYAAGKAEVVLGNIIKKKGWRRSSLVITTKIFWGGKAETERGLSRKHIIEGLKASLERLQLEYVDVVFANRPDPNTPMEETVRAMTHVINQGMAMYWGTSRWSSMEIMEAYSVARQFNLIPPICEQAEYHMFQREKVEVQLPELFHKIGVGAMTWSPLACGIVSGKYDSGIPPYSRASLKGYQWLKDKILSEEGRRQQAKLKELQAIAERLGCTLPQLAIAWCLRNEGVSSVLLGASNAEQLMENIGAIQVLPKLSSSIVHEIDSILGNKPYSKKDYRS
Alpha-2C adrenergic receptor (Homo sapiens), sequence (P18825 whole entry, looked up): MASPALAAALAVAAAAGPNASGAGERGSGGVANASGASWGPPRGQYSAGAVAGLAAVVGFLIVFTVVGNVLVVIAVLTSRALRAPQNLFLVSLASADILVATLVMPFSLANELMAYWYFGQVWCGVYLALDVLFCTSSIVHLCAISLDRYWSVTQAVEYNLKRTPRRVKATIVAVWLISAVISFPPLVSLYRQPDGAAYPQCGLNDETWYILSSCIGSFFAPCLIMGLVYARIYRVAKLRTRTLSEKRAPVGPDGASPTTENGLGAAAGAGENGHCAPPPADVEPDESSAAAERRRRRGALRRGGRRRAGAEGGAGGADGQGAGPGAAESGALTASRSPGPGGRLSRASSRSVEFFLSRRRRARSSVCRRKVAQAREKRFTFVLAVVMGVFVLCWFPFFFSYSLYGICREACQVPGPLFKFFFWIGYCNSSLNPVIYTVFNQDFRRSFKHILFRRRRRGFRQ

Row | Compound | cell count [1] | inhibition [1] | inhibition of aggregation [2] | nuclei count [2] [%] | inhibition [3] | nuclei count [3] [%] | fluorescence slope [4] | NADPH fluorescence slope [5] | slope [6] | inhibition [7] | inhibition [8]
1 | CSC1=N/C(=C\C=C\c2cccs2)C(=O)S1 | 374 | -11.5% (inactive) | -80.1% (inactive) | 106 | 0.2% (inactive) | 115 | -0.343 (inactive) | -4.4e-05 (inactive) | 0.00431 (inactive) | 10.5% (inactive) | 28.8% (inactive)
2 | COC(=O)C(O)(CC(=O)c1ccc(OC)cc1)C(F)(F)F (stereo not drawn) | 778 | -12.8% (inactive) | 4.5% (inactive) | 100 | 36% (inactive) | 99.4 | -0.507 (inactive) | -1.8e-05 (inactive) | 0.0048 (inactive) | 9.29% (inactive) | 9.82% (inactive)
3 | O=C(CSc1nc(-c2ccccc2)cs1)NCc1ccco1 | 200 | -1.3% (inactive) | 0.4% (inactive) | 54.4 | -32.4% (inactive) | 106 | -0.511 (inactive) | -3.4e-05 (inactive) | 0.00584 (inactive) | -27.5% (inactive) | -55.9% (inactive)
4 | O=C(c1cccnc1)N1CCc2ccccc21 | 414 | 3% (inactive) | 1.6% (inactive) | 108 | 24.6% (inactive) | 95.4 | -0.468 (inactive) | 1.9e-05 (inactive) | 0.00635 (inactive) | 10% (inactive) | 43.9% (inactive)
5 | Cc1onc(-c2c(Cl)cccc2Cl)c1C(=O)NCC1CCCO1 (stereo not drawn) | 394 | 6.8% (inactive) | 15.4% (inactive) | 87.4 | -10.7% (inactive) | 113 | -0.519 (inactive) | 1.7e-05 (inactive) | 0.00578 (inactive) | -10.3% (inactive) | 10.7% (inactive)
6 | Cc1cc(NS(=O)(=O)c2ccccc2)no1 | 662 | -5.5% (inactive) | -5.5% (inactive) | 97 | -72.8% (inactive) | 122 | -0.56 (inactive) | -5.2e-05 (inactive) | 0.00728 (inactive) | 11.7% (inactive) | 28.5% (inactive)
7 | COc1cc(NC(=O)CN(c2cc(C)cc(C)c2)S(=O)(=O)c2c(C)noc2C)cc(OC)c1 | 541 | 2.3% (inactive) | -25% (inactive) | 80.6 | -42.2% (inactive) | 118 | -0.619 (inactive) | 2.8e-05 (inactive) | 0.00758 (inactive) | 18.7% (inactive) | 19.5% (inactive)
8 | O=C(NCC1CCCO1)C1CCCN(Cc2cnn(-c3ccccc3)c2-n2cccc2)C1 (stereo not drawn) | 292 | 0.8% (inactive) | 5.3% (inactive) | 86.3 | -10.5% (inactive) | 92.7 | -0.39 (inactive) | 3.8e-06 (inactive) | 0.0039 (inactive) | -11.1% (inactive) | -10.8% (inactive)
